In PubChem BioAssay (NCATS):
Results filed as inconclusive are left out. Entries that show only a call come without a potency. The source holds several records for some structures; these can differ, active in one and inactive in another. Calls of active or inactive are those of the source. Calls come from the whole dose curve; as a rule, active = well fitted curve in the direction sought with a large enough effect; inconclusive = small, poorly fitted or top-dose-only effect, or another doubt; inactive = no such curve, though single readings can be large; an effect the other way counts as inactive or inconclusive.

How the values were obtained:
[1] = molecular target: Flap endonuclease 1 (Homo sapiens) (UniProt P39748); assay: qHTS Validation Assay for the Inhibitors of Human Flap endonuclease 1 (FEN1) (AID 488816); note: potency is the fitted concentration of half-maximal effect
Chain of Flap endonuclease 1 (Homo sapiens) (P39748 whole entry, looked up): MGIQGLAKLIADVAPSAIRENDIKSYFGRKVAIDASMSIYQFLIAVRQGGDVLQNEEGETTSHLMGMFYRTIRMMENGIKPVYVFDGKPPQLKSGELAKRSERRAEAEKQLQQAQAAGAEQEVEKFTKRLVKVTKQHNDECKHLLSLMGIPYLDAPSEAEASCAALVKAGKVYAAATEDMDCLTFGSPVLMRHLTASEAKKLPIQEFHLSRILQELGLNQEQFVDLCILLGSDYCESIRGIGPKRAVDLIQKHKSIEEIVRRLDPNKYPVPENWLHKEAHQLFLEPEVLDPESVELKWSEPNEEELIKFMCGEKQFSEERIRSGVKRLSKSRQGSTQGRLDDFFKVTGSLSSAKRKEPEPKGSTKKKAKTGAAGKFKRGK
In short: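 Human FEN1 (10 nM) preincubated 15 min at room temperature with compounds, then flap DNA substrate added at 50 nM final. Fluorescence read at 0 and 15 min; concentration-response fitted with four-parameter Hill equation.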

[2] = molecular target: Chromobox protein homolog 1 (Homo sapiens) (UniProt P83916); assay: qHTS Validation Assay for Inhibitors of HP1-beta Chromodomain Interactions with Methylated Histone Tails (AID 488953); note: nearly all actives have a fitted effect of over 50% in size; note: potency is the fitted concentration of half-maximal effect
Chain of Chromobox protein homolog 1 (Homo sapiens) (P83916 whole entry, looked up): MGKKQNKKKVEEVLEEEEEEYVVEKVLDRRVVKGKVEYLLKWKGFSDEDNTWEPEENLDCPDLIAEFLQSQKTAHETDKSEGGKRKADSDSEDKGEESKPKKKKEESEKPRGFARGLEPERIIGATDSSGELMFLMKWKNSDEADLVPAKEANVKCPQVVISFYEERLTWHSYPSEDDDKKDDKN
In short: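 50 nM HP1-beta + 50 nM biotin-H3(1-18)K9me3, PBS pH 7.4, 0.01% Tween-20, 30 min RT; compound added, 30 min RT; AlphaScreen beads 10 ug/mL final, 30 min dark; luminescence read.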

[3] = molecular target: Methanococcus maripaludis chaperonin (MmCpn) (UniProt Q6LX38); assay: High-Throughput Screening for Modulators of Cytosolic Chaperonin Activity: MmCpn Primary Screen (AID 488978);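 note: 50 nM MmCpn enzyme hydrolysing 30 µM ATP at 37 °C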
Chain of Methanococcus maripaludis chaperonin (MmCpn) (Q6LX38 1-543): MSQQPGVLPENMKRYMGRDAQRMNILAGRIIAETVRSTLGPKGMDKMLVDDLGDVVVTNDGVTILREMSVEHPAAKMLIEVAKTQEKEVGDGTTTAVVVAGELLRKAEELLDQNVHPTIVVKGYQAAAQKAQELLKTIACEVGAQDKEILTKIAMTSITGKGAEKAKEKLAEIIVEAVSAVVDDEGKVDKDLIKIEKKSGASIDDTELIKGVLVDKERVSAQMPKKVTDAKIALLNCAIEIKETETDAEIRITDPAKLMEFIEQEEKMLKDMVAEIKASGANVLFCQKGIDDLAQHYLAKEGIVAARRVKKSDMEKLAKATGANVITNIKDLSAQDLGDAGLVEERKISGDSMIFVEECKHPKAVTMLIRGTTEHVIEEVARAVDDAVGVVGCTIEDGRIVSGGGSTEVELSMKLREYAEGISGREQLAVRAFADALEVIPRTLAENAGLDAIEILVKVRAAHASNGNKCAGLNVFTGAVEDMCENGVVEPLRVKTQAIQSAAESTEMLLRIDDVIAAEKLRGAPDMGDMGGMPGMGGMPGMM
In short: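 ADP formation read by HTRF Transcreener, 665/590 nm emission after 320 nm excitation. Enzyme: archaeal chaperonin at 50 nM final; substrate ATP 30 uM final; 10 min, 37C, after 5 min compound preincubation at RT.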

[4] = molecular target: D(1A) dopamine receptor (Homo sapiens) (UniProt P21728); assay: HTS Assay for Allosteric Agonists of the Human D1 Dopamine Receptor: Primary Screen for Agonists (AID 488981); note: potency is the fitted concentration of half-maximal effect
Chain of D(1A) dopamine receptor (Homo sapiens) (P21728 whole entry, looked up): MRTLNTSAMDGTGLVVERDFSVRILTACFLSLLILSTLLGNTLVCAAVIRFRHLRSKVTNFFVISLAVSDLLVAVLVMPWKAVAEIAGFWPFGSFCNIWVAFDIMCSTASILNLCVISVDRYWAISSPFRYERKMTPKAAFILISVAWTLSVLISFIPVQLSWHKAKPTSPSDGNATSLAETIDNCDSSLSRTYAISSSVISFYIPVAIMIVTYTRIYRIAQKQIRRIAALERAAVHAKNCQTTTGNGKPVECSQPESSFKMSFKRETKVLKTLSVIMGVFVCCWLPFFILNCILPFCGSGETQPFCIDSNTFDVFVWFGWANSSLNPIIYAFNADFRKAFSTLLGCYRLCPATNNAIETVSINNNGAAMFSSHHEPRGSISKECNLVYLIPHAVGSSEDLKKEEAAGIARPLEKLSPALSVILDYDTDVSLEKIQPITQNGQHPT
In short: (§1)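 Tetracycline-induced HEK293 Trex D1 cells with forced coupling to calcium, loaded with no-wash calcium dye; kinetic fluorescence read 180 s after compound addition for agonism, then a further 180 s after an EC20 dopamine challenge for potentiation.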

[5] = molecular target: D(1A) dopamine receptor (Homo sapiens) (UniProt P21728); assay: HTS Assay for Allosteric Agonists of the Human D1 Dopamine Receptor: Primary Screen for Potentiators (AID 488982)
In short: as §1

[6] = molecular target: D(1A) dopamine receptor (Homo sapiens) (UniProt P21728); assay: HTS Assay for Allosteric Agonists of the Human D1 Dopamine Receptor: Primary Screen for Antagonists (AID 488983);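 note: calcium flux response to an EC80 dopamine challenge measured with no-wash dye; nearly all actives have a fitted effect of over 65% in size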; note: potency is the fitted concentration of half-maximal effect
In short: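 Cells are induced with tetracycline and incubated overnight at 30 C, then loaded with calcium dye for 30 to 90 minutes at room temperature. Compound addition is followed by a 180 s read, then an EC80 dopamine addition and another 180 s read.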

[7] = molecular target: M-phase phosphoprotein 8 (Homo sapiens) (UniProt Q99549); assay: qHTS Validation Assay for Inhibitors for MPP8 Chromodomain Interactions with Methylated Histone Tails (AID 488949); note: nearly all actives have a fitted effect of over 55% in size; note: potency is the fitted concentration of half-maximal effect
Chain of M-phase phosphoprotein 8 (Homo sapiens) (Q99549 whole entry, looked up): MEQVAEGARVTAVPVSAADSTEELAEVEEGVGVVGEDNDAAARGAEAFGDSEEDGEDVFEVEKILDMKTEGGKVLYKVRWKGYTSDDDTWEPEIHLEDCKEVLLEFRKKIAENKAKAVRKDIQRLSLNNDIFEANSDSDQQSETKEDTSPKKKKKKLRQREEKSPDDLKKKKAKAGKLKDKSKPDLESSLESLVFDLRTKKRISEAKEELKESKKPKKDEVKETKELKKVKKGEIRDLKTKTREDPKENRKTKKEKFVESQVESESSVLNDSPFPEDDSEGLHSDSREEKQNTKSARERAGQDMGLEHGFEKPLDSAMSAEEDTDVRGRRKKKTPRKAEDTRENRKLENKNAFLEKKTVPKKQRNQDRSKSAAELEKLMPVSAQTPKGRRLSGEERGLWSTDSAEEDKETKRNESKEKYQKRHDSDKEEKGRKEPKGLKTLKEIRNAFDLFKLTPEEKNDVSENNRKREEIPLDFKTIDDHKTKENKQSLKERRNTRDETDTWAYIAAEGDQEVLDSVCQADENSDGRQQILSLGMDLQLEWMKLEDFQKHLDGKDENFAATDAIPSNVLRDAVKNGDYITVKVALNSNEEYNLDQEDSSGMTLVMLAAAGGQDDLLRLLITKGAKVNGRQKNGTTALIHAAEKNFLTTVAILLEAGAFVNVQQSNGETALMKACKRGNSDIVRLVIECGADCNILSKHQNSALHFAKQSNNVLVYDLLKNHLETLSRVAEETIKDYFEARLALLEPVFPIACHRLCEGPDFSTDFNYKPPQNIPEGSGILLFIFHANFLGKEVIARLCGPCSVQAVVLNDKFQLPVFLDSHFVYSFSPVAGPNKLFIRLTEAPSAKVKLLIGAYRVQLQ
In short: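 AlphaScreen read-out: streptavidin donor and nickel chelate acceptor beads (final 10 ug/mL), 30 min in the dark at RT. Complex of 50 nM MPP8 and 50 nM b-H3(1-18)K9me3 peptide had been exposed to compounds for 30 min beforehand.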

[8] = molecular target: Transient receptor potential cation channel subfamily V member 1 (Homo sapiens) (UniProt Q8NER1); assay: HTS Assay for Compounds that Act as Enhancers of the Vanilloid Receptor 1 (AID 488979)
Chain of Transient receptor potential cation channel subfamily V member 1 (Homo sapiens) (Q8NER1 whole entry, looked up): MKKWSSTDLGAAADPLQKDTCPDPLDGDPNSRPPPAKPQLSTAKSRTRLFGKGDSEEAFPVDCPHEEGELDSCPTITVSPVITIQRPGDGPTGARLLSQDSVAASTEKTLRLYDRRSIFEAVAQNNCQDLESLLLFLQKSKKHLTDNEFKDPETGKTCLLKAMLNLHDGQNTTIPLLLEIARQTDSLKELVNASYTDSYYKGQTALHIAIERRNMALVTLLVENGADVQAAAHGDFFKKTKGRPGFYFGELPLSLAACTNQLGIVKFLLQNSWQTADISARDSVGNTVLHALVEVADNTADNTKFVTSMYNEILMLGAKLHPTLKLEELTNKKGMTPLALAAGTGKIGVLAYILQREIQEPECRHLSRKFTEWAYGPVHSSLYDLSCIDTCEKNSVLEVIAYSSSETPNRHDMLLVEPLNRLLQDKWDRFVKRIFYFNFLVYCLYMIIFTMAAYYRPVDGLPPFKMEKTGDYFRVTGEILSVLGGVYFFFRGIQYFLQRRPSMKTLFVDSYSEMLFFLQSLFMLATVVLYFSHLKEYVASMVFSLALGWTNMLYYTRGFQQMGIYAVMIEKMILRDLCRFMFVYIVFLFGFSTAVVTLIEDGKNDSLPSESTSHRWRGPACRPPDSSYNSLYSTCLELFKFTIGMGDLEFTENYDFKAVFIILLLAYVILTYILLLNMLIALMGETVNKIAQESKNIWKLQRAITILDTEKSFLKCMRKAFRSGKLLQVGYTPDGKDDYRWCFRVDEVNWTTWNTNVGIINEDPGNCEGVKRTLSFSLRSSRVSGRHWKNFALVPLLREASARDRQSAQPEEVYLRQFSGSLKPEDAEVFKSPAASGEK
In short: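 TRPV1 cells loaded with Fluo-8 calcium dye; compound added and Ca2+ signal (ex 480/em 520 nm) followed 3 min, then capsaicin at EC20 added and read 2 more min to detect enhancement.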

[9] = molecular target: Thyrotropin receptor (Homo sapiens) (UniProt P16473); assay: qHTS Assay for Antagonists of the Thyroid Stimulating Hormone Receptor (AID 488980); note: series mostly up to about 58 µM
Chain of Thyrotropin receptor (Homo sapiens) (P16473 whole entry, looked up): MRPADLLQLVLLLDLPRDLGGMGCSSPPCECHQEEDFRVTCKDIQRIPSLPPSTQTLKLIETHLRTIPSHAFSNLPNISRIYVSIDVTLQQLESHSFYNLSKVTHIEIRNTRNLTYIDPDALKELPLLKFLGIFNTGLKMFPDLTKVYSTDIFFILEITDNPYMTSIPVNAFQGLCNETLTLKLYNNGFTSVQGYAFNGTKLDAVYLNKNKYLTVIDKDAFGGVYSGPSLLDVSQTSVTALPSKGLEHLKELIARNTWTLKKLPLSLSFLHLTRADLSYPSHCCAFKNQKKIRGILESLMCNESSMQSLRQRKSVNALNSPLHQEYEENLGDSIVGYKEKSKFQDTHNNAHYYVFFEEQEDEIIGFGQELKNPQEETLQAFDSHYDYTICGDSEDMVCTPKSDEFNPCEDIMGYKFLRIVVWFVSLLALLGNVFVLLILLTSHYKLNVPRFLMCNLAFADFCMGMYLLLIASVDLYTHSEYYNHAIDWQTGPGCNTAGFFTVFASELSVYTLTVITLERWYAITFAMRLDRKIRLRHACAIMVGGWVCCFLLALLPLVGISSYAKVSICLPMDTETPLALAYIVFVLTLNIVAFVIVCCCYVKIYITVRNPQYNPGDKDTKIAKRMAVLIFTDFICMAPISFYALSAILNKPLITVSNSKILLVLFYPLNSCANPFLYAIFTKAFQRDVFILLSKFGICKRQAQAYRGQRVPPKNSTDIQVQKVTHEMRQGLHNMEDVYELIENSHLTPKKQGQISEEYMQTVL
In short: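 TSHR-HEK293 cells; 70 uM RO 20-1724 PDE inhibitor; compound + EC80 TSH (4 nM final); anti-cAMP cryptate antibody/cAMP-d2 in lysis buffer, 30 min RT; HTRF 665/620 nm read.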

| SMILES | Potency [1] | Potency [2] | outcome [3] | Potency [4] | Potency [5] | Potency [6] | Potency [7] | outcome [8] | outcome [9] |
| --- | --- | --- | --- | --- | --- | --- | --- | --- | --- |
| CCN(CC)c1ncnc2c1ncn2[C@@H]1O[C@H](COP(=O)(O)OP(=O)(O)C(Br)(Br)P(=O)(O)O)[C@@H](O)[C@H]1O | inactive | inactive | inactive | inactive | inactive | inactive | – | – | – |
| Cc1cc(NC(=O)Nc2ccc3c(ccn3C)c2)sn1 | inactive | – | inactive | inactive | inactive | – | inactive | inactive | inactive |
| O=[N+]([O-])c1ccc2c(c1)S(=O)(=O)C=C2 | inactive | – | inactive | inactive | inactive | inactive | inactive | – | – |
| O=C(c1cc(O)c(O)c([N+](=O)[O-])c1)c1ccccc1F | 21.2 µM (active) | – | inactive | inactive | inactive | inactive | – | inactive | inactive |
| CO/S(=N\S(=O)(=O)c1ccc(Cl)cc1)c1ccc([N+](=O)[O-])cc1 (stereo not given) | inactive | – | inactive | inactive | inactive | inactive | inactive | – | – |
| O=C(/C=C/c1ccc(O)cc1)c1ccc(O)cc1O | inactive | – | inactive | – | inactive | inactive | inactive | inactive | inactive |
| Clc1ccc(N2CCN(Cc3c[nH]c4ncccc34)CC2)cc1 | inactive | – | inactive | inactive | inactive | – | inactive | inactive | inactive |
| CO/N=C(\C(=O)N[C@@H]1C(=O)N2C(C(=O)O)=C(COC(C)=O)CS[C@H]12)c1csc(N)n1 | inactive | 50.1 µM (active) | inactive | inactive | inactive | inactive | inactive | – | – |
| CC(C)ON([C@@H](C(=O)NO)C(C)C)S(=O)(=O)c1ccc(-c2ccccc2)cc1 | inactive | – | inactive | inactive | inactive | inactive | inactive | – | – |
| Cn1ncc(S(=O)(=O)Cc2ccccc2)c(Br)c1=O | inactive | – | inactive | inactive | inactive | inactive | inactive | – | – |
| NS(=O)(=O)C#Cc1ccccc1 | inactive | inactive | inactive | inactive | inactive | inactive | inactive | – | – |
| OC[C@H]1O[C@@H](n2cnc3c(NC4CCCC4)ncnc32)[C@H](O)[C@@H]1O | inactive | inactive | inactive | inactive | inactive | inactive | inactive | – | – |
| CCCCN1CCC(n2c(=O)[nH]c3ccccc32)CC1 | inactive | – | inactive | inactive | inactive | – | inactive | inactive | inactive |
| Cc1nc2sccn2c(=O)c1CCN1CCC(=C(c2ccccc2)c2ccc(F)cc2)CC1 | inactive | – | inactive | inactive | inactive | – | inactive | – | – |
| COc1ccc2c(c1)CCC1C2CC[C@@]2(C)C1CC[C@@H]2NCCCCCCN1C(=O)CCC1=O (stereo not given in full) | inactive | inactive | – | – | inactive | – | inactive | – | – |
| CNC(=O)[C@H]1O[C@@H](n2cnc3c(NCc4cccc(I)c4)ncnc32)[C@H](O)[C@@H]1O | inactive | – | inactive | inactive | inactive | inactive | inactive | – | – |
| O=C(O)CC1CCCc2ccccc2C1O (stereo not given) | inactive | – | inactive | inactive | inactive | inactive | inactive | inactive | inactive |
| CCOC(=O)N1CCN(/[N+]([O-])=N/Oc2ccc([N+](=O)[O-])cc2[N+](=O)[O-])CC1 | inactive | – | inactive | inactive | inactive | – | inactive | – | – |
| O=C1/C(=C/c2ccsc2)CC/C1=C\c1cccs1 | inactive | – | inactive | inactive | inactive | inactive | inactive | – | – |
| C#CCN1C(C)=C(C(=O)OC)C(c2cccc([N+](=O)[O-])c2)C(C(=O)OCC)=C1C (stereo not given) | inactive | – | inactive | inactive | – | inactive | inactive | inactive | inactive |
| CC(C)NC[C@@H](O)c1ccc(O)c(O)c1 | inactive | – | inactive | inactive | inactive | – | inactive | – | – |

| SMILES | Potency [1] | Potency [2] | outcome [3] | Potency [4] | Potency [5] | Potency [6] | Potency [7] | outcome [8] | outcome [9] |
| --- | --- | --- | --- | --- | --- | --- | --- | --- | --- |
| COc1cc(OC)c(/C=C2/C(=O)Nc3ccccc32)c(OC)c1 | inactive | – | inactive | inactive | inactive | inactive | – | inactive | inactive |
| O=C(c1ccc(Cl)cc1)N1CCN(c2ccc([N+](=O)[O-])c3ncccc23)CC1 | inactive | inactive | inactive | inactive | inactive | inactive | – | – | – |
| CC1CN(S(=O)(=O)c2cccc3cnccc23)CCN1 (stereo not given) | inactive | – | inactive | inactive | inactive | inactive | inactive | inactive | inactive |
| CCCn1c(=O)c2[nH]c(-c3ccc(OCC(=O)NCCN)cc3)nc2n(CCC)c1=O | inactive | – | inactive | inactive | inactive | inactive | inactive | inactive | inactive |
| NC[C@@H]1O[C@H](C23CC4CC(CC(C4)C2)C3)Cc2c1ccc(O)c2O | inactive | – | inactive | – | inactive | – | 20 µM (active) and inactive | – | inactive |
| O=C(/C=C/c1ccc(O)c(O)c1)OCCc1ccccc1 | inactive | – | inactive | – | inactive | inactive | – | inactive | inactive |
| Nc1ncnc2c1ncn2[C@@H]1O[C@H](COP(=O)(O)CP(=O)(O)OP(=O)(O)O)[C@@H](O)[C@H]1O | inactive | inactive | inactive | inactive | inactive | inactive | – | – | – |
| C=CC(C)=C[C@@]1(C)SC(=O)C(C)=C1O | inactive | – | inactive | inactive | inactive | – | inactive | – | – |
| NC[C@H]1O[C@@H](n2cnc3c(N)ncnc32)[C@H](O)[C@@H]1O | inactive | inactive | inactive | inactive | inactive | inactive | inactive | – | – |
| COc1ccccc1N1CCN(CCN(C(=O)c2ccc(I)cc2)c2ccccn2)CC1 | inactive | – | inactive | inactive | inactive | – | inactive | – | – |
| Clc1ccc(N2CCN(Cc3cc4ccccn4n3)CC2)cc1 | inactive | – | inactive | inactive | inactive | inactive | inactive | – | – |
| NO | inactive | – | inactive | inactive | inactive | inactive | inactive | inactive | inactive |
| C=CC(N)CCC(=O)O (stereo not given) | inactive | – | inactive | inactive | – | inactive | inactive | inactive | inactive |
| CN1CCC[C@H]1c1cccnc1 | inactive | – | inactive | inactive | – | inactive | inactive | inactive | – |
| O=C(O)CC[C@@H](C(=O)O)N1C(=O)c2ccccc2C1=O | inactive | – | inactive | inactive | – | inactive | inactive | inactive | inactive |
| C=CC(=O)c1ccc(CCCCCC)cc1 | inactive | – | inactive | inactive | inactive | – | inactive | – | – |
| OC[C@H]1O[C@@H](n2cnc3c(Nc4ccccc4)ncnc32)[C@H](O)[C@@H]1O | – | 0.006 µM (active) | inactive | inactive | inactive | inactive | inactive | – | – |
| CCCCCCCCCCCCCCCCCC(=O)NCC(COP(=O)([O-])OCC[N+](C)(C)C)OCC (stereo not given) | – | inactive | inactive | 10 µM (active) | – | 12.6 µM (active) | inactive | inactive | inactive |
| CC(C)(C)c1ccc(S(=O)(=O)/C=C/C#N)cc1 | – | 44.7 µM (active) | inactive | – | – | – | 20 µM (active) and inactive | – | inactive |
| CCCCCCCCCCCCCCCC(=O)NCC(COP(=O)([O-])OCC[N+](C)(C)C)OCC (stereo not given) | – | inactive | inactive | 12.6 µM (active) | inactive | – | inactive | – | inactive |
| NCCSSCCN | – | 50.1 µM (active) | inactive | inactive | inactive | inactive | 79.4 µM (active) and inactive | inactive | inactive |
